Compounds with a hit are over-represented: about 21% of the library has one in this group of screens.
CHX counter – counter-screen for Shiga toxin inhibitors: cycloheximide protein synthesis inhibition; cell reporter, cycloheximide protein synthesis inhibition counterscreen; max response, %; AID 2314; 300,000 tested, 12% active; in the data active means max response mostly above about 13%, no sharp cut-off; inactive means mostly below about 14%; further: read at 38.3 µM for the half of the compounds with a filed dose
Shiga inhibitor – Shiga toxin inhibition; Vero cells, Shiga toxin protein synthesis inhibition reporter; inhibition, % at 38.7 µM; 290,000 tested, 9.2% active; in the data active means inhibition mostly above about 28%, no sharp cut-off; inactive means mostly below about 43%
Pf growth 48h – inhibits P. falciparum growth in the first generation, 48 h; P. falciparum luciferase growth in erythrocytes, 48 h; Potency, µM (doses to about 28.7 µM), actives largely listed as inhibitors; 310,000 tested, 5.9% active; AID 504832
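Here the parasites carry a stable luciferase gene and grow inside erythrocytes in Albumax-based RPMI medium with compound for one erythrocytic cycle. Activity is scored as loss of luminescent signal.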
Pf growth 96h – inhibits malaria parasite growth, 96 h; Potency, µM (highest dose often 28.7 µM), actives largely listed as inhibitors; AID 504834; 320,000 tested, 6.9% active; P. falciparum luciferase reporter growth, 96 h
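P. falciparum expressing integrated firefly luciferase, in erythrocytes at 2% hematocrit, 0.05% parasitemia, incubated with compounds 96 h at 37 C, 5% CO2. Growth inhibition read as loss of luminescence; two-generation exposure targets delayed-death apicoplast inhibitors.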
Of the large screens only hits and unclear results are named; the others gave an inactive call. Unless noted, the call rests on the fitted dose curve; in most records, active means well fitted inhibition curve with a large enough effect; inconclusive means small, poorly fitted or top-dose-only effect, or another doubt; inactive means no such curve, though single readings can be large or run the other way.

COc1ccc(/C=C/C(=O)c2cc(Cl)ccc2O)c(OC)c1	CHX counter 24.6, Shiga inhibitor 49.5, Pf growth 48h inconclusive, Pf growth 96h inconclusive
Cc1ccc(-c2nc3ccccc3[nH]2)cc1NC(=O)c1ccc2c(c1)OCO2	CHX counter 14, Pf growth 48h inconclusive, Pf growth 96h inconclusive
COc1ccc(NC(=O)N(Cc2cc3cc(OC)c(OC)cc3[nH]c2=O)CC2CCCO2)cc1 (stereo unspecified)	CHX counter 12, Pf growth 48h inconclusive
CCS(=O)(=O)NCCc1cc2ccc(C)cc2[nH]c1=O	none
CCOC(=O)c1c(N)n(-c2ccc(N)cc2)c2nc3ccccc3nc12	Pf growth 48h inconclusive, Pf growth 96h inconclusive
Nc1ccc(N2CCCCC2)cc1N1CCCCC1	Pf growth 48h 3.29µM
O=C(Nc1nc(SCc2ccc(F)cc2)ns1)c1ccco1	CHX counter 16, Pf growth 96h inconclusive
CCOC(=O)c1sc(NC(=O)C2CC2)nc1C	Pf growth 96h inconclusive (no result: Pf growth 48h)
CCS(=O)(=O)N1Cc2ccccc2CC1C(=O)Nc1cccc(S(=O)(=O)N(C)C)c1 (stereo unspecified)	Pf growth 48h inconclusive, Pf growth 96h inconclusive
O=C(CSc1ccc(-c2ccco2)nn1)c1ccccc1	CHX counter 23.5, Shiga inhibitor 31.6, Pf growth 96h inconclusive
CCCN1CCC(=O)N([C@H](CSc2ccc(Br)cc2)c2ccccc2)CC1	CHX counter 35, Pf growth 96h inconclusive
Cc1nc(NCc2ccccn2)c2ccccc2n1	none
N/C(=N/OC(=O)c1cccc([N+](=O)[O-])c1)c1cccc([N+](=O)[O-])c1	none
CCOc1ccc(OCC)c(-c2c(=O)n(OCc3ccc(C(C)(C)C)cc3)c3ccccc3[n+]2[O-])c1	Pf growth 48h inconclusive, Pf growth 96h 12µM
Cn1ncc([N+](=O)[O-])c1C(=O)Nc1ccc2c(c1)OCCO2	CHX counter 33, Shiga inhibitor 54
CCNc1nc(-c2cc(C)n(Cc3ccco3)c2C)cs1	CHX counter 53.1, Shiga inhibitor 103.9, Pf growth 96h inconclusive
O=S1(=O)N=C(Nc2nc3c(s2)CCCC3)c2ccccc21	CHX counter 28.3, Shiga inhibitor 56.6
Cc1nnsc1C(=O)Nc1ccccc1	Pf growth 96h 10.4µM
CN(CC(=O)Nc1cccc(F)c1)C(=O)CN1C(=O)NC2(CCCC2)C1=O	none (no result: CHX counter, Shiga inhibitor)
CC(C)N(C)Cc1nnnn1CC(=O)NCCc1cccc(C(F)(F)F)c1	Pf growth 96h inconclusive
CC(NC(=O)CCN1C(=O)c2ccccc2C1=O)c1ccccc1 (stereo unspecified)	Pf growth 96h inconclusive
CNCc1cn2cc(Cl)ccc2n1	none
Cc1cc(OCc2ccc([N+](=O)[O-])cc2)c2c3c(c(=O)oc2c1)CCCC3	Pf growth 48h inconclusive, Pf growth 96h inconclusive
COCCC(=O)N1CCCC(CCC(=O)NCc2ccc(F)c(F)c2)C1 (stereo unspecified)	CHX counter 16.9, Shiga inhibitor 79.4
Cc1ccccc1OCCOC(=O)c1c(-c2ccccc2)noc1C	Pf growth 48h 12µM, Pf growth 96h inconclusive
Cc1ccc(C(=O)Nc2nnc(CC(=O)N/N=C/c3ccc(O)c(O)c3)s2)cc1	CHX counter 24, Pf growth 96h inconclusive
Cc1ccc(/C=C(\NC(=O)c2ccccc2)C(=O)NCCc2ccccn2)o1	CHX counter 11.1
Nc1nc(CSC(=S)N2CCOCC2)nc(Nc2ccccc2)n1	CHX counter 54, Shiga inhibitor 94
COc1ccc(C(=O)c2sc(Nc3ccccc3)nc2C)cc1	Pf growth 96h inconclusive
O=C(Nc1cccc(F)c1)c1ccc2c(c1)OCCO2	CHX counter 43, Shiga inhibitor 87
Cc1cs/c(=N\N=C\c2ccccc2)n1Cc1ccco1	CHX counter 22.6, Pf growth 96h inconclusive
CCCOc1ccc(C(=O)c2nc3c(n2O)CCCC3)cc1	Shiga inhibitor 49.9, Pf growth 48h inconclusive, Pf growth 96h inconclusive
Cc1ccc(OCc2ccc(C(=O)Nc3nccs3)o2)cc1	none
Cc1n[nH]c(=S)n(/N=C/c2cccs2)c1=O	Pf growth 48h 0.928µM, Pf growth 96h inconclusive
Cc1ccc(NC(=O)c2cccc(S(=O)(=O)NCc3ccccc3)c2)nc1	Pf growth 48h inconclusive (no result: CHX counter, Shiga inhibitor)
COc1cc(NC(=O)c2ccc([N+](=O)[O-])cc2)c(OC)cc1NC(=O)CC(C)C	Pf growth 96h inconclusive
CS(=O)(=O)c1ccc(C(=O)N2CCN(Cc3ccccc3)CC2)cc1	none
COc1cc2c(cc1OC)C(SC)=NC1(CCCC1)C2	Pf growth 48h 10µM
Cc1cccn2c(=O)c3cc(C(=O)NC4CCCC4)c(=N)n(CCCN4CCOCC4)c3nc12	Pf growth 48h 2.33µM
Cc1cccc(C(=O)N2CCCC(N3CCN(Cc4ccc5c(c4)OCO5)CC3)C2)n1 (stereo unspecified)	CHX counter 25, Pf growth 96h inconclusive
CCC(=O)N(CC)c1nc(-c2cc(OC)ccc2OC)cs1	Pf growth 48h 12µM
O=C1CC(c2cccs2)Cc2nc(NC(=O)C3CC3)ncc21 (stereo unspecified)	none
COc1cc(N)c(Cl)cc1C(=O)OCC(=O)N1CCCC1	none
O=C(NC1CC1)C1CC(=O)N(c2cccc(Cl)c2Cl)C1 (stereo unspecified)	none
O=c1cccc2n1CC1CC2CN(Cc2c(Cl)cccc2Cl)C1 (stereo unspecified)	none (no result: Pf growth 96h)
O=C(Nc1ccc(Br)cc1Br)c1cccc2c1C(=O)N(C1CCCCC1)C2	Pf growth 48h inconclusive, Pf growth 96h inconclusive
COc1ccc2nc(/N=C(\N)NC(=O)N3c4ccccc4Sc4ccccc43)nc(C)c2c1	Pf growth 48h inconclusive, Pf growth 96h inconclusive
CCOc1ccc(NC(=O)C2CCN(S(=O)(=O)c3ccc4c(c3)C(C)(C)C(=O)N4C)CC2)cc1	none
COc1ccc2cc(-c3[nH]ncc3CN3CCCCO3)ccc2c1	CHX counter 20.4, Shiga inhibitor 56.8
CCn1c2cc(C)sc2c2cnn(Cc3ccccc3F)c(=O)c21	none (no result: Pf growth 48h, Pf growth 96h)
COC(=O)Oc1ccc(/C=C/C(=O)OC(C)C)cc1OC(=O)OC	CHX counter 29.9
O=C(Nc1nnc(-c2ccc3c(c2)CCCC3)o1)c1ccccc1	CHX counter 20, Shiga inhibitor active, Pf growth 48h inconclusive, Pf growth 96h inconclusive
O=C(Nc1ccccc1)N1CCCN(c2c(Cl)cncc2Cl)CC1	Pf growth 48h inconclusive, Pf growth 96h inconclusive
COc1ccc(-c2cc(C(F)(F)F)n3nc(C(=O)NCCCn4ccnc4)cc3n2)cc1	CHX counter 23 (no result: Pf growth 48h)
CC(=O)Nc1ccc(NC(=O)CCCc2c[nH]c3ccccc23)cc1	none
CCC(=O)N1CCN(c2ccc(NC(=S)NC(=O)COc3ccccc3)cc2)CC1	Pf growth 96h 15µM
CCOC(=O)COc1ccc(/C=C2\NC(=S)N(CC)C2=O)cc1	none
COc1cccc(NC(=O)NC2(C(=O)N3CCN(C)CC3)CCCCC2)c1	none
CCOC(=O)C1(Cc2ccc(OC)cc2)CCN(C(=O)c2cc(C)nn2C)CC1	CHX counter 14
COc1cc(C=O)cc(Cl)c1OC(=O)N1CCOCC1	none
Cc1ccc(N2C(=O)N(CC(=O)Nc3ccccc3C)C(=O)C2C)cc1 (stereo unspecified)	CHX counter 19.5, Shiga inhibitor 18.1
Cc1cc(C2=NNC(=NCCc3ccccc3)SC2)c(C)n1-c1c(C)n(C)n(-c2ccccc2)c1=O	Pf growth 48h 6.6µM, Pf growth 96h inconclusive
Cc1c(C)c2c(OCC(=O)N3CCC[C@H]3C(=O)O)cc3c(c2oc1=O)CCC(C)(C)O3	Pf growth 48h inconclusive, Pf growth 96h 13.1µM
O=C(N/N=C/c1c[nH]c2ccccc12)c1cc(Br)ccc1O	none
CCOC(=O)c1c(C)n(CCO)c2ccc(O)cc12	none (no result: Pf growth 96h)
CC(C)CCNC(=O)C1CCC(=O)N1CCc1ccccc1 (stereo unspecified)	none
CCOC(=O)CC1CCCCN1Cc1cn[nH]c1-c1ccc(F)cc1F (stereo unspecified)	none
COC(=O)c1ccc(NC(=O)CN2CCN(S(=O)(=O)c3ccc(Br)cc3)CC2)cc1	Pf growth 96h 9.3µM

Screening data (PubChem)
